Measurements: publication PMC4336329 (PLoS ONE, 2015)
About 2,200 (0.71%) of roughly 310,000 compounds showed an effect of 50% or more. Effects have a minus sign here. The full list was thinned out, with strong results kept by preference.

What follows are molecules tested against human ether-à-go-go-related gene (hERG) potassium channel (human, UniProt Q12809) (assay: primary screen, population patch clamp on CHO cells stably expressing hERG; higher = less effect of the substance).
Sequence of human ether-à-go-go-related gene (hERG) potassium channel (Q12809 whole entry, looked up): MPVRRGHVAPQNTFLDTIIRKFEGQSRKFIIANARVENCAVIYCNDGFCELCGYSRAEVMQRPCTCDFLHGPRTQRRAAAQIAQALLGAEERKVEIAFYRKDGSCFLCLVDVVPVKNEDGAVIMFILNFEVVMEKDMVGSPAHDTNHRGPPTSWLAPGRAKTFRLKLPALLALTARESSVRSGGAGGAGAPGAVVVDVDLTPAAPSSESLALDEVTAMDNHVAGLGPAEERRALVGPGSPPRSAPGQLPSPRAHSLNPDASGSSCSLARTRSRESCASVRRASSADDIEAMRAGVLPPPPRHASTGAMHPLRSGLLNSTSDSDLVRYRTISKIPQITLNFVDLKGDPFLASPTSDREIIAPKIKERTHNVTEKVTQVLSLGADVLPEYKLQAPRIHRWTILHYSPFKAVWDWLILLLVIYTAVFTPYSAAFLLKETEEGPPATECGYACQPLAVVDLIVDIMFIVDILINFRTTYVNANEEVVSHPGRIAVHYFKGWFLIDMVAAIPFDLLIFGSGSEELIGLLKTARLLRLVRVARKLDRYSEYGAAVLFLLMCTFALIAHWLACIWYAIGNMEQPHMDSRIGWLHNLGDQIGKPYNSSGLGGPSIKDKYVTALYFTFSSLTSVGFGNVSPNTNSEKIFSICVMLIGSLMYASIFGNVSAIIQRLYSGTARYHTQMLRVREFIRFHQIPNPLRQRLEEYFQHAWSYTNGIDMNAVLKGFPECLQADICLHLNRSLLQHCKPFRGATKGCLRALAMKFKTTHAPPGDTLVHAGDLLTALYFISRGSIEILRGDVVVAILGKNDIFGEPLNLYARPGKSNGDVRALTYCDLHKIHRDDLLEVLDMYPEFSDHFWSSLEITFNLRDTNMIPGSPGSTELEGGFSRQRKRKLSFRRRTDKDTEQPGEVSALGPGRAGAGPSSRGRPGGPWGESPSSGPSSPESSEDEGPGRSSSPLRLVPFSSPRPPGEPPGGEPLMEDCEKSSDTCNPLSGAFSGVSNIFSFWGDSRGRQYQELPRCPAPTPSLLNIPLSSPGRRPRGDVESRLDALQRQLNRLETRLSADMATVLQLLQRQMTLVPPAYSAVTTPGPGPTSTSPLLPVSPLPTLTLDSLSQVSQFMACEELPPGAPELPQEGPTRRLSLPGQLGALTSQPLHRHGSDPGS

SMILES | hERG current change (%, negative = inhibition) at 1uM [%]
COc1cc(OC)cc(C(=O)N[C@H](C(=O)OCC(=O)NC(=O)c2cccn2C)C(C)C)c1 | 6.95
CC(=O)N1CCN(C2=NC(=O)C(=C3CCCCC3)S2)CC1 | -2.21
O=C(Nc1ccccc1SCC1CSc2nc3ccccc3c(=O)n21)c1ccccc1 (stereo not drawn) | -24.7
Cc1cc(C)nc(SCc2ccc([N+](=O)[O-])cc2)n1 | 6.29
Cc1cc2n(n1)SC(Nc1cc(Cl)ccc1Cl)N2 (stereo not drawn) | 7.4
C/C(=N\NC(=O)CN1CCN(Cc2ccc(C)cc2)CC1)c1ccncc1 | -77.9
Cc1cc(Cl)ccc1NC(=O)COC(=O)c1c(C)noc1C | 7.79
COc1ccc(CN2C3CCCC2CC(NC(=O)Nc2cccc(C)c2)C3)cc1 (stereo not drawn) | -71.5
O=C(Nc1ccc2nc3n(c(=O)c2c1)CCCCC3)c1ccccc1[N+](=O)[O-] | 14.6
CCOc1ccc2nc(N3CCC(C(=O)N4CCN(c5ncccn5)CC4)CC3)sc2c1 | 4.83
O=C(Oc1ccc(C(=S)N2CCCCC2)cc1)c1ccccc1 | 7.88
Cn1c(CN2CCCC2)nc2cc(NS(=O)(=O)c3ccc(Cl)cc3)ccc21 | -31
Cn1cc(-c2nnnn2-c2ccc(Cl)cc2)c(=O)c2ccccc21 | -66.3
Cc1ccc(C(=O)N/C(=C\c2cn(S(=O)(=O)N(C)C)c3ccccc23)C(=O)N2CCCC2)cc1 | 16
O=C(Cc1c(F)c(F)c(F)c(F)c1F)Nc1nc(-c2ccccc2)cs1 | 9.84
COc1ccc2[nH]cc(C(=O)CN(C)CCc3ccc(OC)c(OC)c3)c2c1 | -60.6
COc1cc(NC(=O)CSc2nccc(C)n2)c(C(=O)O)cc1OC | -7.07
CCOC(=O)c1c(CSC(=N)N)n(-c2ccccc2)c2cc(Br)c(OC(C)=O)cc12 | -57.4
CC(C)[C@@H]1NC(=O)c2cc([N+](=O)[O-])cc(I)c2NCCC[C@@H](C(N)=O)NC(=O)[C@H](CO)NC1=O | 8.46
CC(C)CCn1c(CN2CCN(Cc3ccccc3)CC2)nc2c1c(=O)[nH]c(=O)n2C | -2.51
CCCC(=O)Nc1nnc(CCc2ccccc2)s1.Cl | 12.1
Cc1ccc(C2=NN=C(NC(=O)CSc3nnc4c5ccccc5n(C)c4n3)SC2)cc1 | 8.27
Cc1ccc(-n2c(SCC3CNC(=O)O3)nnc2-c2ccccc2)cc1C (stereo not drawn) | 0.305

SMILES | hERG current change (%, negative = inhibition) at 1uM [%]
CC[C@@]12C(=O)N(c3cccc(Br)c3)C(=O)N1[C@H](c1ccc(Cl)cc1)[C@@H]1C(=O)N(C3CCCCC3)C(=O)[C@@H]12 | 6.83
CCCN(CCC)CCCNC(=O)c1ccc(CS(=O)(=O)c2c(Cl)cccc2Cl)o1 | -59.1
O=C(NCc1cccnc1)c1ccc(-c2cccc(Cl)c2Cl)o1 | 5.38
CC(C)CCN1CCN(Cc2cccn2-c2ccccn2)CC1CCO (stereo not drawn) | -36.6
COc1ccc(C[C@@H]2CN3C(=NC[C@@H]3C)N2CCNC(=O)c2ccc(C)c(Br)c2)cc1 | -64.9
CCOCCCNc1nc(C(F)(F)F)nc2c1nnn2Cc1ccccc1Cl | 15.9
Cc1cc(Cl)ccc1OCCCC(=O)N1CCN(C(=O)c2ccco2)CC1 | -59.1
CC1CCN(CCCNC(=O)CCc2nnc3n(CCc4ccccc4)c(=O)c4ccccc4n23)CC1 | -52.4
Cc1ccc(C(=O)Nc2nc3nc(-c4ccccc4)cc(=O)n3[nH]2)cc1 | 14.5
COc1ccc(CCN2C(=O)CSC2=S)cc1OC | 11.5
Cc1ccc(C(=O)N/C(=C\c2ccccc2)C(=O)NCCN2CCOCC2)cc1 | -38.7
Cc1nonc1OCCN1CCN(c2ccc([N+](=O)[O-])cc2)CC1 | -100
CC(=O)c1ccc(N2CCN(S(=O)(=O)c3csc(C(N)=O)c3)CC2)cc1 | -14.2
COc1ccc(-n2c(-c3ccccc3)c[n+]3c2CCC3)cc1.[Br-] | 6.43
Cc1ccc(/C=C2\SC(=S)N(CCCC(=O)Nc3ccccn3)C2=O)cc1 | 3.9
Cc1c(C(=O)N2CCN(CCc3ccccn3)CC2)oc2ccc(Cl)cc12 | -84.6
Cc1ccccc1NC(=S)N1CCCN(Cc2ccc(F)cc2)C1 | 8.61
CCC(C)(C)n1nnnc1C(c1ccncc1)N1CCC(C)CC1 (stereo not drawn) | -0.168
Cc1ccc(OCC(=O)NC2CCS(=O)(=O)C2)cc1 (stereo not drawn) | 4.41
Fc1ccc(-n2cc(CNCCc3cccnc3)c(-c3ccccc3Cl)n2)cc1 | -10
O=C(CN1CCC(C(=O)c2ccc(F)cc2)CC1)Nc1ccccc1 | -10.5
C/C(=N\NC(=O)CN1CCN(Cc2ccccc2)CC1)c1ccncc1 | -3.1
COc1ccc(/C=C(\NC(=O)c2ccc(Cl)cc2)C(=O)NCCCN2CCOCC2)cc1OC | 9.09

SMILES | hERG current change (%, negative = inhibition) at 1uM [%]
CCOC(=O)C1(CCc2ccccc2)CCN(Cc2nccn2CC)CC1 | -47.2
N#Cc1ncc(-c2ccc3c(c2)OCCOCCOCCOCCO3)nc1C#N | -63.6
OC1CCCN(CC(O)COc2ccc(-c3ccccc3)cc2)C1 (stereo not drawn) | -0.151
CCOc1ccc(N(C(=O)CNS(=O)(=O)c2ccccc2)C(CC)C(=O)NCc2ccco2)cc1 (stereo not drawn) | 4.35
O=C(N1CCN(CCO)CC1)N1c2ccccc2C=Cc2ccccc21 | 13
CCC(=O)N1CCN(c2ccccc2NC(=O)c2ccc([N+](=O)[O-])o2)CC1 | -60.5
CCOC(=O)c1ccc(NC(=O)N2C[C@@H]3C[C@@H](C2)c2cccc(=O)n2C3)cc1 | 7.4
O=[N+]([O-])c1ccc(S(=O)(=O)N2CCN(c3ccnc4cc(Cl)ccc34)CC2)cc1 | -77.8
Cc1cc(CN(C)C(=O)c2ccc(OC3CCN(CCc4ccccc4)CC3)cc2)on1 | -77.5
Cc1ccc(Cn2ncc3c(NCCN(C)C)ncnc32)cc1 | 1.2
OCC1(CCOc2ccccc2)CCN(Cc2ccncc2)CC1 | -0.954
Cl.OC(COc1ccc(F)cc1)CN1CCN(c2ccccc2F)CC1 (stereo not drawn) | -49.5
O=C(CN1CCN(C(=O)C2COc3ccccc3O2)CC1)Nc1ccccc1 (stereo not drawn) | -22.5
Cc1ccc(CCNC(=O)C2CCCN(S(=O)(=O)N3CC(C)CC(C)C3)C2)cc1 (stereo not drawn) | 16.3
CSc1ccc(CN2CCCC(CNC(=O)c3ccc(F)cc3)C2)cc1 (stereo not drawn) | -59
NS(=O)(=O)c1ccc(O)c(N2C(=O)c3cccc4c(C(=O)O)ccc(c34)C2=O)c1 | 10.3
Cc1ccc(-c2noc(CN3CCCCC3)n2)cc1 | 31.5
CCN1CCN(c2cc(C)c3cc(NC(=S)N(CC)CC)ccc3n2)CC1 | -8.83
COc1ccc(C(=O)N2CCC(C(=O)c3c(C)cc(C)cc3C)CC2)cc1 | -8.27
C=CCOc1cccc(C(=O)N2CCC(CCC(=O)NC3CC3)CC2)c1 | 12.6
O=C(C[n+]1ccc(C(=O)N/N=C/c2ccc(O)cc2)cc1)c1ccccc1.[Br-] | 4.63
CCc1ccccc1OCCCN1CCCC1.O=C(O)C(=O)O | 3.26
CCOC(=O)c1oc2ccccc2c1NC(=O)COc1ccc(F)cc1 | 12.4

SMILES | hERG current change (%, negative = inhibition) at 1uM [%]
COc1ccc(CCN2CCCC(CN(C)C(=O)c3ccoc3C)C2)cc1 (stereo not drawn) | 18.4
O=C(O)C(=O)O.c1ccc(CCN(Cc2ccccc2)C2CCN(C3CCCC3)CC2)cc1 | -68.9
CO/N=C/c1ccc(N2CCN(C(=O)c3cccc(C(F)(F)F)c3)CC2)c([N+](=O)[O-])c1 | -2.38
CCOc1ccc(S(=O)(=O)N(CC(=O)NCc2cccnc2)c2ccc(F)cc2)cc1 | -67.2
COc1ccc2nc(C)cc(N3CCC(C(N)=O)CC3)c2c1 | -2.62
COc1ccc(CCC(=O)N2CCN(C(=O)c3ccccc3)CC2)cc1 | 14.6
CCCCCCSc1nnc(N)s1 | 7.6
Cl.O=S(=O)(NC1CCN(Cc2ccccc2)CC1)c1ccc2ccccc2c1 | 4.69
CCOc1ccc(-c2nc(-c3ccccc3C)no2)cc1 | 10.9
CN1CCN(CC#CC(C)(O)C2CC3C=CC2C3)CC1.Cl (stereo not drawn) | 10.8
Cc1nc(-c2cnn(-c3ccccc3)c2)c2cc(C)oc2n1 | 10.3
O=C(/C=C/c1cccc([N+](=O)[O-])c1)OC1CCCCC1=O (stereo not drawn) | 9.96
Cc1ccc2cc(CN(CCN(C)C)C(=O)Nc3ccc(Cl)cc3)c(=O)[nH]c2c1 | -20.7
CC1CN(C(=O)Nc2ccc(F)cc2F)CC(C)O1 (stereo not drawn) | -1.61
CS(=O)(=O)N1CCN(c2ccccc2NC(=O)c2ccc3c(c2)OCCO3)CC1 | 9.09
COC(=O)[C@@H](NC(=O)c1ccccc1)[C@@H](C)O | 5.85
CCN(CC)c1ccc(CN2CCC(C(=O)NCc3ccc(C)cc3)CC2)cc1.O=C(O)C(=O)O | -13.2
CCOc1ccc(C(=O)N2CCCC2)cc1 | 10.9
Cc1ccc(S(=O)(=O)N2CCN(c3ccc(C(F)(F)F)cc3[N+](=O)[O-])CC2)cc1 | 2.51
Cc1ccc(COC(=O)c2cc(S(=O)(=O)N3CCCCC3)ccc2N2CCOCC2)cc1 | -1.22
O=C(CCN1CCCCC1)c1ccc2c(c1)OCO2 | 10.3
